Screening data from PubChem.
Most compounds without a hit are left out; they make up all but 1.2% or so of the library.
RecA splice inh: inhibitors of M. tuberculosis RecA intein splicing; P9WHJ3; cell-free RecA intein splicing, fluorescence; inhibition, % (test concentration not listed); 290,000 tested, 0.75% active; AID 2221; in the data active = inhibition above about 30%;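 note: 0% = vehicle wells and 100% = reference inhibitor control wells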
Target sequence (P9WHJ3 whole entry, looked up, canonical isoform): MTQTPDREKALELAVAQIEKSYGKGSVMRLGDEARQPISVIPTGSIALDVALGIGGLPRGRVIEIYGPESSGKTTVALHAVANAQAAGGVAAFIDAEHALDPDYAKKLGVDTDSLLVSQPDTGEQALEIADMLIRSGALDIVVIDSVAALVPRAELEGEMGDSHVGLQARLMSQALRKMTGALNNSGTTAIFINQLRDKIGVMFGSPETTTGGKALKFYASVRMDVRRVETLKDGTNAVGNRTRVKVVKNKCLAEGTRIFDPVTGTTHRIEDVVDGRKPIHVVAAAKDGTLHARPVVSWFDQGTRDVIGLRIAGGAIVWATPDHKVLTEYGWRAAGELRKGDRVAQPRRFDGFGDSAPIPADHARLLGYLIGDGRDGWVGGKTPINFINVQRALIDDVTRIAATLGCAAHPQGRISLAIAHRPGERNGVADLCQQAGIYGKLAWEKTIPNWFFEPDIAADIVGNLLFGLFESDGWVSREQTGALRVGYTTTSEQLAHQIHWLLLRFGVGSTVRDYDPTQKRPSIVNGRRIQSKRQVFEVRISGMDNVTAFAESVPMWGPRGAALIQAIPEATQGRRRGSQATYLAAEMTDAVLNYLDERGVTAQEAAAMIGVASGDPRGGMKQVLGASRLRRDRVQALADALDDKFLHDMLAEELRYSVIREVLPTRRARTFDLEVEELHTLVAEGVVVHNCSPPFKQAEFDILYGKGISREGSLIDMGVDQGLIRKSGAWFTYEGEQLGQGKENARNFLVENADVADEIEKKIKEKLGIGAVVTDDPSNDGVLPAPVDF
CCHF vOTU inh-1: blocks the CCHF virus ovarian tumor domain protease; inhibition, % at 11.5 µM; 370,000 tested, 0.55% active; AID 651958; CCHFV vOTU protease, Pep-AMC fluorescence; note: 0% = vehicle wells with enzyme and 100% = no enzyme wells
UGM FP inh: blocks M. tuberculosis UGM enzyme; AID 504406; purified UGM, fluorescence polarization probe displacement; 320,000 tested, 0.06% active; inhibition, % at 10 µM; in the data active = inhibition above about 10%, passing the limit was not always enough
Rv3671c protease: inhibitors of M. tuberculosis serine protease Rv3671c; P9WHR9; inhibition, % at 5.96 µM; 320,000 tested, 0.048% active; in the data active = inhibition above about 38%;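 note: extracellular domain of Rv3671c used as enzyme; 0% = enzyme with DMSO and 100% = no enzyme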
Mtb betalactam: beta-lactam sensitization of Mtb H37Rv; M. tuberculosis H37Rv growth with meropenem, percent inhibition; inhibition, % at 25 µM; 330,000 tested, 0.27% active; call rule not given here;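 note: growth measured after seven days incubation then overnight dye step; 0% = bacteria only wells and 100% = bacteria with antibiotic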
CCHF vOTU inh-2: CCHFV vOTU protease inhibition, confirmation; shares compounds with CCHF vOTU inh-1; Recombinant CCHFV vOTU, Pep-AMC fluorescence; inhibition, % at 11.5 µM; 1,900 tested, 17% active; AID 686976
* marks the source's active call; other numbers are inactive results. Cut-off read from the data, not from the text of the source, unless noted: active = inhibition above about 30%; inactive = the rest.

`Cc1ccc(C)c(N2CCN(C(=O)CCc3nc(-c4ccccc4C)no3)CC2)c1` gave CCHF vOTU inh-1 35.6* and CCHF vOTU inh-2 4.2.
COC(=O)CSc1nnc(-c2ccc(NS(=O)(=O)c3ccc(Cl)s3)cc2)o1 was read as CCHF vOTU inh-1 3.1.
`O=C1C=CC(=O)c2c(O)c(N3CCN(CCO)CC3)c(Cl)c(O)c21` gave CCHF vOTU inh-1 101.7* and CCHF vOTU inh-2 97.8*.
Screening COCC(=O)N1CC[C@H]2[C@@H]1c1cc(-c3cccc(OC)c3)ccc1N(C)[C@H]2CO returned CCHF vOTU inh-1 3.4.
`Cc1c(C=O)c(Cl)n(C)c(=O)c1C#N` gave RecA splice inh -4.7, CCHF vOTU inh-1 68.2*, UGM FP inh 2.5, Rv3671c protease -123.9, Mtb betalactam -1.4 and CCHF vOTU inh-2 109.6*.
CN(C)c1ccc(/C=C/C(=O)c2ccc(O)cc2)cc1 was read as CCHF vOTU inh-1 35.3* and CCHF vOTU inh-2 -5.2.
COC(=O)[C@]12C[C@H](CC(=O)NCc3cccc(C(F)(F)F)c3)C(=O)N(Cc3ccc4c(c3)OCO4)C1=C[C@H](C(C)(C)C)O[C@@H]2C was read as CCHF vOTU inh-1 34.3* and CCHF vOTU inh-2 10.8.
For C[n+]1c(-c2ccccc2)cc2c(=Cc3ccc([N+](=O)[O-])cc3)c3ccccc3n21 the results were CCHF vOTU inh-1 93.0* and CCHF vOTU inh-2 57.4*.
For CCS(=O)(=O)Nc1cc(OC)c(OC)cc1Cc1nccc2cc(OC)c(OC)cc12 the results were RecA splice inh 0.8, CCHF vOTU inh-1 14.7, UGM FP inh 0.3, Rv3671c protease 2.2 and Mtb betalactam 0.5.
Screening C[C@@H]1CCCCO[C@H](CN(C)C(=O)CCC(F)(F)F)[C@@H](C)CN([C@H](C)CO)C(=O)c2cc(NC(=O)c3ccncc3)ccc2O1 returned CCHF vOTU inh-1 16.6.
For CC(C)N1CC2(CC(c3ccccc3F)=NO2)CN1C(=O)c1ccc(C(C)(C)C)cc1 (stereo unspecified) the results were CCHF vOTU inh-1 34.5* and CCHF vOTU inh-2 -4.5.
Screening Cc1ccc(C)c(-c2cc(C(=O)NNC(=S)NCC(C)C)c3ccccc3n2)c1 returned RecA splice inh -5.1, CCHF vOTU inh-1 34.5*, UGM FP inh 0.8, Rv3671c protease 12.9, Mtb betalactam 8.4 and CCHF vOTU inh-2 -16.8.
Screening CC(=O)Nc1cccc(C(C)C2=CCCCC2)c1 (stereo unspecified) returned CCHF vOTU inh-1 11.1.
`C[C@@H]1CN(c2ccc(N3CCN(C(=O)OC(C)(C)C)C[C@@H]3C)cc2C#N)C[C@H](C)O1` gave CCHF vOTU inh-1 41.0* and CCHF vOTU inh-2 -2.9.
For CC(C)(C)OC(=O)NCCc1nnc(SCc2ccccc2Cl)o1 the results were RecA splice inh 1.5, CCHF vOTU inh-1 1.1, UGM FP inh 1.5, Rv3671c protease -7.0 and Mtb betalactam 1.0.
Screening CN(C)c1ccc(N=Cc2cccn2C)cc1 returned RecA splice inh 2.1, CCHF vOTU inh-1 42.1*, UGM FP inh 0.0, Rv3671c protease -32.5, Mtb betalactam -5.5 and CCHF vOTU inh-2 -12.6.
COC(=O)[C@]12C[C@H](CC(=O)NCCCCc3ccccc3)C(=O)N(Cc3ccc(Cl)cc3Cl)C1=C[C@H](COCc1ccccc1)O[C@@H]2C was read as CCHF vOTU inh-1 11.0.
For CCCCNC(=O)c1cccc2c(=O)c(C)c(-c3ccccc3)oc12 the results were RecA splice inh -5.5, CCHF vOTU inh-1 -2.2, UGM FP inh -3.9, Rv3671c protease -10.6 and Mtb betalactam 6.4.
Screening Cc1ccc(-n2c(SCc3nc4ccccc4[nH]3)nnc2-c2ccccn2)cc1 returned CCHF vOTU inh-1 -3.7.
Screening CC(C)[C@H](N)C(=O)N[C@H](C(=O)N1CCC2CCN(S(=O)(=O)c3ccccc3)CC21)C(C)C (stereo partly specified) returned CCHF vOTU inh-1 -3.4.
COC(=O)C1CN(CCc2ccccc2)CCS(=O)(=O)N1Cc1ccc(C(F)(F)F)cc1 (stereo unspecified) was read as CCHF vOTU inh-1 18.3.
O=C(Nc1c(-c2ccc(F)cc2)nc2ncccn12)C1CC1 was read as CCHF vOTU inh-1 -59.1.
For CC[C@@H](CCC1CCCCC1)CN(c1ccccc1)S(C)(=O)=O the results were CCHF vOTU inh-1 15.0.
`CN(C)c1ccc(C=c2c3cc(O)ccc3n3c2cc(-c2ccccc2)[n+]3C)cc1` gave CCHF vOTU inh-1 46.5* and CCHF vOTU inh-2 41.0*.
`CCC(C(=O)NCc1ccco1)N(C(=O)CNS(=O)(=O)c1ccccc1)c1ccc(F)cc1` (stereo unspecified) gave RecA splice inh 0.4, CCHF vOTU inh-1 11.8, UGM FP inh -1.0, Rv3671c protease 11.6 and Mtb betalactam 5.4.
`COCCCN1C(=O)C(CC(=O)NCCN2CCOCC2)CC(C(=O)N2CCOCC2)=C1C` (stereo unspecified) gave CCHF vOTU inh-1 39.4* and CCHF vOTU inh-2 -18.2.
COc1cc(CNCc2ccccc2)c(Br)cc1OC1CCCC1 was read as RecA splice inh 1.3, CCHF vOTU inh-1 30.7*, UGM FP inh 0.2, Rv3671c protease 4.2, Mtb betalactam 67.9 and CCHF vOTU inh-2 -11.1.
For COC(=O)C1CN(Cc2cn(Cc3ccc(OC)cc3)nn2)CCS(=O)(=O)N1Cc1ccc(OC)cc1 (stereo unspecified) the results were CCHF vOTU inh-1 -3.0.
For CC(C)CCOP(=O)(c1ccc(N(C)C)cc1)C(O)c1ccc(Cl)cc1Cl (stereo unspecified) the results were RecA splice inh 21.9, CCHF vOTU inh-1 41.4*, UGM FP inh -2.5, Rv3671c protease -3.2, Mtb betalactam 8.8 and CCHF vOTU inh-2 1.2.
O=C(NCc1ccccc1)C(=O)c1cn(CC(=O)N2CCOCC2)c2ccccc12 was read as RecA splice inh 0.2, CCHF vOTU inh-1 34.6*, UGM FP inh 1.1, Rv3671c protease -3.0, Mtb betalactam -1.8 and CCHF vOTU inh-2 -9.2.
Screening CC1(C(=O)NCc2cccc3ccccc23)CCN1Cc1ccc(OC(F)(F)F)cc1 (stereo unspecified) returned CCHF vOTU inh-1 33.7* and CCHF vOTU inh-2 17.0.
Screening CC(=O)c1c(C)[nH]c(C(=O)OCC(=O)Nc2ccc([N+](=O)[O-])cc2Cl)c1C returned RecA splice inh 1.9, CCHF vOTU inh-1 -4.3, UGM FP inh -0.3, Rv3671c protease -6.0 and Mtb betalactam -2.5.
`C[C@@H]1CCCCO[C@H](CN(C)C(=O)Nc2ccc(C(F)(F)F)cc2)[C@@H](C)CN([C@H](C)CO)C(=O)c2cc(NC(=O)c3ccncc3)ccc2O1` gave CCHF vOTU inh-1 32.3* and CCHF vOTU inh-2 -1.3.
Screening CN(C)c1ccc2nc3ccc(=O)cc-3sc2c1 returned CCHF vOTU inh-1 76.5* and CCHF vOTU inh-2 50.2*.
